Pf growth 48h = inhibits P. falciparum growth in the first generation, 48 h; AID 504832; P. falciparum luciferase growth in erythrocytes, 48 h; Potency, µM (highest dose often 28.7 µM), for inactives: top-dose activity change, negative = inhibition, actives largely listed as inhibitors; 310,000 compounds, 5.9% hits; further: potency means the concentration at half of the fitted maximal effect; on the % scale 0 is the no-effect control and ±100 the full control effect
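Luciferase-expressing parasites in RBCs, 2% Hct / 0.1% parasitemia final; RPMI 1640 + 0.5% Albumax; 37 C, 5% CO2, one generation; luminescence read-out, lower signal = inhibition.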
CHX counter = counter-screen for Shiga toxin inhibitors: cycloheximide protein synthesis inhibition; cell reporter, cycloheximide protein synthesis inhibition counterscreen; max response, %; 300,000 compounds, 12% hits; AID 2314; in the data active means max response mostly above about 13%, no sharp cut-off; inactive means mostly below about 14%; further: read at 38.3 µM for the half of the compounds with a filed dose; 0% is about no effect
HCV inhibitor = inhibitors of hepatitis C virus infection | Huh7.5.1 HCVcc-Cre infection, luciferase reporter, 44 h | Potency, µM (highest dose often 41.8 µM), without a hit: top-dose activity change, negative = inhibition, most hits filed as inhibitors | 340,000 compounds, 3.4% hits | AID 651820; further: potency means the concentration at half of the fitted maximal effect; on the % scale 0 is the no-effect control and ±100 the full control effect
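HCVcc-Cre virus at an moi near 0.5 was added right after compound to cells cultured 4 h from seeding (1,000 cells/well). Luciferase activity was determined 44 h later, 15 min after substrate addition at RT.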
Shiga inhibitor = Shiga toxin inhibition. Vero cells, Shiga toxin protein synthesis inhibition reporter. inhibition, % at 38.7 µM. 290,000 compounds, 9.2% hits; in the data active means inhibition mostly above about 28%, no sharp cut-off; inactive means mostly below about 43%; further: 0% is about no effect
Pf growth 96h = P. falciparum growth inhibition at 96 hours | AID 504834 | Potency, µM (top dose mostly 28.7 µM), inactives show top-dose activity change, negative = inhibition, hits mostly inhibitors | P. falciparum luciferase reporter growth, 96 h | 320,000 compounds, 6.9% hits; further: potency means the concentration at half of the fitted maximal effect; on the % scale 0 is the no-effect control and ±100 the full control effect
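P. falciparum expressing integrated firefly luciferase grown in erythrocytes (2% hematocrit, 0.05% parasitemia final) with compounds for 96 hours at 37 C, 5% CO2. Growth inhibition read as loss of luminescence after adding luciferase detection reagent.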
HCMV inh = human cytomegalovirus inhibition. HFF cells, HCMV-luciferase reporter, 72 h; active compounds read low. activity change, negative = inhibition, % at 57.5 µM. 410,000 compounds, 4.5% hits. AID 1259415; in the data active means activity change below about -60%; inconclusive means no clear call, values can overlap the other calls; inactive means above about -39%; further: on the % scale 0 is the no-effect control and ±100 the full control effect
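Two-dose cell screen: HFF monolayers treated with compounds and infected with luciferase-expressing HCMV at 1 PFU/cell, 72 h at 37C, then lysed for luciferase measurement.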
* marks the source's active call; other numbers are inactive results; ? = inconclusive; . = no result shown; [ ] = dose if it differs, or a comment. A selection: hits, their analogues and other compounds. The true share with any hit is near 21%. Unless noted, the call rests on the fitted dose curve; in most records, active means well fitted inhibition curve with a large enough effect; inconclusive means small, poorly fitted or top-dose-only effect, or another doubt; inactive means no such curve, though single readings can be large or run the other way.

SMILES	Pf growth 48h	CHX counter	HCV inhibitor	Shiga inhibitor	Pf growth 96h	HCMV inh
CC(=O)Nc1sc(N/N=C/c2ccccc2)nc1-c1ccc(C)cc1	7.4µM*	18*	?	31	?	-9
Cc1ccc2oc(-c3ccc(C)c(NC(=S)NC(=O)c4cccs4)c3)nc2c1	255%	45*	?	10*	323%	96
O=C(NCCCN1CCOCC1)c1ccc(S(=O)(=O)N2CCOCC2)cc1	4%	26*	9%	-9	22%[5.75 µM]	-16
O=C(c1ccc(Cl)c(S(=O)(=O)N2CCOCC2)c1)N1CCN(c2ccccn2)CC1	12µM*	.	-13%	.	12µM*	-22
COc1cc2c(cc1OC)-c1cc(=Nc3c(C)cc(C)cc3C)n(C)c(=O)n1CC2	0.67µM*	.	.	.	0.76µM*	.
COc1ccc(NS(=O)(=O)c2ccc3c(c2)CCN3C(=O)C2CC2)cc1OC	.	.	.	.	.	-30
CCN(CC)c1ccc(NC(=O)Cn2cc3c(n2)CCCC3)c(C)c1	.	.	.	.	.	-29
O=C(CCCCn1c(=O)c2ccccc2n(Cc2ccccc2)c1=O)NC1CCN(Cc2ccccc2)CC1	5.9µM*	-2	?	-6	-10%	?
Cc1nn(-c2ccccc2)c(Cl)c1/C=N\NC(=O)c1cnccn1	-4%	-3	10%	-9	0%	17
CC(/C=C/C=C(\C)C(=O)O[C@@H]1O[C@H](CO[C@@H]2O[C@H](CO)[C@@H](O)[C@H](O)[C@H]2O)[C@@H](O)[C@H](O)[C@H]1O)=C\C=C\C=C(C)\C=C\C=C(/C)C(=O)O[C@@H]1O[C@H](CO[C@@H]2O[C@H](CO)[C@@H](O)[C@H](O)[C@H]2O)[C@@H](O)[C@H](O)[C@H]1O	-1%	.	.	.	11%	.
NC(=O)OCC(O)COc1ccc(Cl)cc1 (configuration not stated)	3%	.	15%	.	18%	-2
S=c1[nH]nc(-c2ccc(Br)cc2)n1-c1ccc(Br)cc1	-4%	1	6%	5	-24%	36
COc1ccccc1CNC(=O)CCC1N=C2c3ccccc3N=C(SCc3ccc(C)cc3C)N2C1=O (configuration not stated)	.	.	.	.	.	-25
O=C(O)C1CC(c2ccccc2)=NO1 (configuration not stated)	10%	-1	8%	-7	.	-10
COc1ccc(-c2ccc(C#N)c(SCC(=O)NCc3ccco3)n2)cc1OC	?	3	-13%	-6	?	15
CCOC(=O)Cn1c(=O)c(-c2ccccc2N)nc2ccccc21	14%	25*	19%	-4	5%	19
Cc1ccc(NC(=O)C2Cc3ccccc3CN2C(=O)c2ccccc2)cc1Cl (configuration not stated)	3%	18*	-6%	3	?	16
NNC(=O)c1oc2nc(-c3ccc(Cl)cc3)cc(-c3ccccc3)c2c1N	4.1µM*	-4	3%	-5	2.6µM*	?
O=C(Nc1ccc2nn(-c3ccc(F)cc3)nc2c1)c1cccc2c(Cl)cccc12	.	.	.	.	.	13
CN=C(c1ccco1)n1c(=S)nc(-c2ccco2)n(C)c1=S	9%	6	11µM*	-5	30%	73
Cc1noc(C)c1NC(=O)N(C)C[C@@H]1Oc2ncc(Br)cc2C(=O)N([C@@H](C)CO)C[C@@H]1C	.	.	.	.	.	-2
COc1ccc(CNC(=O)CCC2N=C3c4ccccc4N=C(SCc4ccccc4F)N3C2=O)cc1 (configuration not stated)	.	.	.	.	.	27
CN(C)c1ccc(NC(=O)Cn2cc(S(=O)(=O)Cc3ccccc3Cl)c3ccccc32)cc1	.	.	.	.	.	70
O=C(CCc1nc(-c2ccccc2F)no1)Nc1ccc(Oc2ccccc2)cc1	0%	5	?	-5	?	-64*
Nc1nnc(SCC(=O)OCC(=O)Nc2ccccc2)s1	61%	-2	-5%	5	5%	11
SMILES	Pf growth 48h	CHX counter	HCV inhibitor	Shiga inhibitor	Pf growth 96h	HCMV inh
CCCCCCC(=O)N(O)C1CC(=O)N(c2ccc(Br)cc2)C1=O (configuration not stated)	13µM*	-4	-18%	-12	2%	36
CC(=O)Nc1ccc(/C(C)=N/NC(=O)c2ccc(COc3ccccc3Cl)o2)cc1	.	.	?	.	.	-9
CCOC(=O)c1c(S(=O)(=O)NCC(=O)Nc2cc(C)ccn2)c(C)n(C)c1C	?	13*	7%	42	-11%	8
COC(=O)c1oc2ccc(Br)cc2c1-n1cccc1	6%	-4	-9%	-6	?	10
CN(C)CCCNC(=O)CCC1CCCCC1	6%	-5	8%	15	.	-107*
O=C(CC1C(=O)NCCN1Cc1ccccc1)NCCC1=CCCCC1 (configuration not stated)	-13%	2	9%	-3	6%	23
Cc1nnsc1S(=O)c1ccc(F)cc1 (configuration not stated)	7%[0.00184 µM]	-2	-1%	-9	?	-69*
Cc1ccc(CN2CC(C(=O)Nc3ccc(C)c(S(=O)(=O)N4CCCCC4)c3)CC2=O)cc1 (configuration not stated)	.	.	?	.	.	-66*
C[C@H](NC(=O)c1ncn2c1C(=O)NC[C@H]2C)c1ccccc1	.	.	.	.	.	-30
CC(=O)N1CCc2cc(S(=O)(=O)CCC(=O)NCc3ccc(F)cc3)ccc21	-2%	-4	-26%	2	-3%	-61*
CC(C)(C)OC(=O)C1=CC[C@@H](c2ccc(Cl)c(Cl)c2)N(S(=O)(=O)c2ccc(F)cc2)[C@H]1c1cccc(F)c1	.	.	.	.	.	-64*
Cc1ccc(NC2CC(=O)N(CCc3ccccc3)C2=O)cc1 (configuration not stated)	.	18*	-2%	25	12%	64
CC(C(=O)Nc1ccc(F)cc1Cl)N(C)CCOc1ccccc1 (configuration not stated)	3%	-1	-21%	-6	42%	-61*
O=C(Cn1nnc(-c2ccc(F)cc2)n1)NC(=O)NC1CCCCC1	.	.	.	.	.	-6
CC(C)NC(=O)Nc1ccc2c(c1)C(=O)N([C@H](C)CO)C[C@H](C)[C@@H](CN(C)C(=O)NC(C)C)O2	.	.	23%[8.37 µM]	.	.	4
COc1ccc(OC)c(CN2CCN(C(=O)c3cc4ccccc4cc3O)CC2)c1	4.7µM*	-2	-23%	12	2.3µM*	9
CC1CCCC(C)N1C(=O)CSc1nnc(-c2c[nH]c3ccccc23)o1 (configuration not stated)	?	19	?	30	8%	-14
Oc1ccc2ccccc2c1N=Nc1ccccn1	?	15	8.9µM*	18	6.6µM*	-98*
CCC(C)/C(C)=N/NC(=O)c1ccc(CSc2nc3ccccc3s2)cc1 (configuration not stated)	22%	20*	?	34	-3%	45
c1ccc(-c2ccccc2OCCCN2CCCCCC2)cc1	?	-3	?	-12	-25%	-72*
CC(C)(C)NC(=O)CN(CCN1CCOCC1)C(=O)CNS(=O)(=O)c1ccc(Cl)cc1	37%	1	14%	0	-17%	-2
COc1ccc(OC)c(CCNC(=O)CCn2nc(C)c3c(C)n(-c4ccccc4)nc3c2=O)c1	-14%	-2	-27%	16	?	-32

High-throughput results (PubChem BioAssay)
